Source: PubChem (several laboratories)
Shown are actives, neighbours in structure and some others; about 9.3% of the full set was active somewhere.
A340 absorber: compound light absorbance at 340 nm, profiling panel, artefact control, biochemical, MLSMR library, data from PS, PMK, MK assays. 65,000 tested, under 10 active. compound absorbance at 340 nm, fold over control. fold change at 10 µM;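 active = at 10 µM dose, initial 340 nm absorbance at least 2 fold that of control wells; inactive = change under 2 fold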;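 note: initial absorbance extrapolated from kinetic A340 decline of NADH oxidation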
M1 agonist: M1 muscarinic receptor agonists, primary screen, CHO-M1 cells, Fluo-4 calcium, agonist mode; 64,000 compounds, 3% hits; Fluo-4 calcium fluorescence; stronger effect = higher value; B-score at 10 µM;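 active = fluorescence rise, raw or as B-score row- and column-corrected plate score, outside the 99.7% band of its plate's samples, either direction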
M1 antag: antagonists of rat M1 muscarinic receptor. 64,000 compounds, 3.4% hits. CHO-M1 cells, Fluo-4 calcium, ACh EC80 antagonist mode; stronger effect = lower value. Muscarinic acetylcholine receptor M1 (Rattus norvegicus), P08482. B-score at 10 µM. AID 628, 2007;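 active = calcium fluorescence response, raw or row-and-column corrected B-score, differing from the plate sample mean either way at a set confidence level, mostly lower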
Target sequence (P08482 whole entry, looked up): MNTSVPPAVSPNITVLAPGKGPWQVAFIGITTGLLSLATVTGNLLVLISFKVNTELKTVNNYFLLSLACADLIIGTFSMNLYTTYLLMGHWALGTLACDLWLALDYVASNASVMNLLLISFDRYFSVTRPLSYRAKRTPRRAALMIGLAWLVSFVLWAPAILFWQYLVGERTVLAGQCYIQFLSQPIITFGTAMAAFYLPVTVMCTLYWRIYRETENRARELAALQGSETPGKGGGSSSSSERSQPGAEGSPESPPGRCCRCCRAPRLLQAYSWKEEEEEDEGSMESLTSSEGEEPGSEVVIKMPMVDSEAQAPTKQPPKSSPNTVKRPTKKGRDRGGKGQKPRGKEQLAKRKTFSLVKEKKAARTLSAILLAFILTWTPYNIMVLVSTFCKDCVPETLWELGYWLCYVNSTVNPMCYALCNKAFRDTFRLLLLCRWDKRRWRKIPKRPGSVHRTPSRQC
mHtt clearance: clearance of mutant huntingtin inclusions, primary screen, imaging, HeLa Exon1htt(103Q)mCFP, confocal imaging; aggregate imaging; zero = plate's median compound well; inhibition, % at 1.5 µM; 47,000 compounds, 0.42% hits;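 active = inhibition of aggregate fluorescence above about 70%, also judged a hit by eye on the cell image, limit read from the data, passing the limit was not always enough; inconclusive = no rule stated for this call; inactive = not judged a hit on image review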;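 note: cells exposed to compound for three days before fixation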
NADH coupling: inhibitors of PK/LDH coupling enzymes, profiling panel, artefact control, biochemical, MLSMR library | IC50, µM (series often up to 10 µM), for the others: at the highest dose inhibition | coupled PK/LDH NADH assays, four targets | AID 774, 2007 | 65,000 compounds, 0.02% hits;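 active = single-dose screening hits from any of four coupled enzyme assays that gave an IC50 when retested across doses; inconclusive = no clear call, values can overlap the other calls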;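 note: the DPM-DC format reads NADH fluorescence rather than 340 nm absorbance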
Fluor 339 460: intrinsic fluorescence of library compounds, ex339/em460 – biochemical, MLSMR library, data from DPM-DC assay, artefact control, profiling panel; compound autofluorescence, ex339/em460 nm, NADH buffer; stronger effect = higher value; 1 = no-compound wells, NADH background; fluorescence fold increase at 10 µM; 65,000 compounds, 5.5% hits;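 active = at 10 µM, mean starting fluorescence two-fold or more over control wells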;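 note: signal is the first read of a kinetic run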
The depositor's hits bear a star; i = inactive; ? = inconclusive; · = not tested or not shown.

SMILES | A340 absorber | M1 agonist | M1 antag | mHtt clearance | NADH coupling | Fluor 339 460
CN(C(=O)c1ccno1)c1nnc(-c2ccccn2)s1 | 1.05 | 0.773 | 0.796 | 9.7 | 10.0% | 5.14*
CCOC(=O)c1cc(-c2ccco2)nc2c1c(C)nn2CCC#N | 1.04 | 0.37 | 1.07* | 5.4 | 2.0% | 2.43*
O=C(CSc1nnc2sc3ccccc3n12)NCc1ccc2c(c1)OCO2 | 1.03 | 0.203 | 0.375 | · | 7.0% | 1.06
Cn1cc(-c2nc3ccccc3[nH]2)c2ccccc21 | 1.02 | -0.664 | -0.0532 | · | 1.0% | 2.13*
O=C(O)CCC(=O)NC1CCCCC1NC(=O)CCC(=O)O (configuration not stated) | 1 | 0.631 | 0.398 | 9.0 | 1.0% | 1.06
C=CCn1c(SCC(=O)Nc2cccc(OC)c2)nnc1-c1cccnc1 | 0.98 | 0.24 | 0.0497 | · | 2.0% | 1.03
Cn1c(=O)c2c(-c3ccccc3)n3c4ccccc4ncc3c2n(C)c1=O | 1.07 | 2.72 | 1.26 | · | 7.0% | 3.86*
CCOC(=O)N1CCN(C(=O)Nc2ccc3nc(C)c(C)nc3c2)CC1 | 1.12 | -0.0811 | -0.317 | -17.5 | 7.0% | 2.22*
FC(F)(F)c1ccc(N2CCOCC2)c(Nc2nc3ccccc3n3cnnc23)c1 | 1.04 | 0.202 | 0.00644 | 1.6 | 2.0% | 2.47*
COc1ccc(C(=O)/C=C\N2CCOCC2)cc1 | 1.26 | -0.164 | -0.144 | · | 6.0% | 1.02
CC1(C(=O)N(CC(=O)NC2CCCC2)C2CCCC2)CC(=O)N=C2C=CC=CN21 (configuration not stated) | 1 | 1.41 | 1.13 | · | 7.0% | 3.75*
COc1ccc(/C(O)=C2/C(=O)C(=O)N(CCN(C)C)C2c2ccccc2)cc1Cl (configuration not stated) | 1.14 | -0.805 | 1.03* | · | 1.0% | 0.97
CCc1cccc(NC2c3ccccc3C(=O)N2c2cccnc2)c1 (configuration not stated) | 1.02 | 0.0813 | -0.0499 | · | 5.0% | 1.08
COc1cc(C2C(C#N)=C(N)Oc3cc(O)ccc32)cc2c1OCO2 (configuration not stated) | 1.05 | -0.507 | 0.242 | · | 1.0% | 1.12
CC(=O)c1ccc(N2CCN(C(=O)CCCn3c(=S)[nH]c4cc5c(cc4c3=O)OCO5)CC2)cc1 | 1.22 | -1.78 | -0.135 | · | 8.0% | 1.3
Cc1cc(=O)oc2c(CN3CCC(C)CC3)c(O)c(Cl)cc12 | 1.12 | 3.74 | 0.82 | · | 4.0% | 2.32*
Cc1ccc(-c2nc3nc4ccccc4nc3n2Cc2ccco2)cc1 | 1.13 | -0.841 | 0.0261 | · | 12.0% | 2*
COc1cccc(-c2nn(C)c3sc(C(=O)NCc4ccco4)cc23)c1 | 1 | 0.0345 | -1.13 | · | 6.0% | 3.02*
CCCC/C(C)=N/NC(=O)C(=O)NCCc1ccccc1 | · | · | · | -23.4 | · | ·
COc1ccc(-n2nc(C(=O)NCc3ccco3)c3c4ccccc4n(C)c3c2=O)cc1Cl | 1.08 | · | · | · | 20.0% | 3.59*
C=CCn1c(COc2cccc3ccc(C)nc23)nnc1SCC(N)=O | 1.03 | 1.22 | -0.302 | · | 1.0% | 1.31
O=C(Nc1cccnc1)c1coc(=O)c2ccccc12 | 1.01 | · | · | 27.1 | 10.0% | 1.5
c1ccc(-c2cc(CSc3nc4ccccc4[nH]3)on2)cc1 | 1 | 0.159 | 0.607 | · | 2.0% | 1.02
Cc1oc2c(CN3CCCC3)c(O)ccc2c(=O)c1-c1ccc(Br)cc1 | 1.13 | 0.113 | 1.58 | · | 10.0% | 3.78*
N#Cc1c(N2CCOCC2)nc(-c2ccco2)c2c1CCCC2 | 1.05 | 0.036 | 0.717 | -6.3 | 5.0% | 2.29*
SMILES | A340 absorber | M1 agonist | M1 antag | mHtt clearance | NADH coupling | Fluor 339 460
CCOC(=O)c1ccccc1NC(=O)c1cc2sccc2n1C | 1.02 | -1.22 | -0.447 | 67.7 | 4.0% | 2.57*
COc1ccccc1NC(=O)Cc1csc(N)n1 | 1.01 | 0.377 | 0.356 | · | 7.0% | 1.07
CCc1cc(C(=O)Cc2ccc(F)cc2)c(O)cc1O | 1.1 | 0.541 | -1.15 | · | 4.0% | 1.04
O=C(NCc1ccco1)c1ccc2c(=O)n(CC3CCCO3)c(=S)[nH]c2c1 (configuration not stated) | 1 | -0.612 | 0.413 | · | 2.0% | 1.03
CCCCOc1ccc(CNn2c(C)nc3ccccc3c2=O)cc1 | 0.96 | -0.483 | 0.00133 | 18.1 | 8.0% | 1.15
COc1ccc(-c2nc(C#N)c(NCc3ccc(F)cc3)o2)cc1OC | 1.06 | -0.496 | -0.16 | · | 17.0% | 3.92*
Cn1c(/C=N/c2nc3ccccc3[nH]2)nc2ccccc21 | 1.03 | -0.511 | 0.584 | · | 6.0% | 1.16
Cc1c(Cc2ccc3c(c2)OCO3)sc(NC(=O)C(C)(C)C)c1C#N | · | · | · | 6.4 | · | ·
Clc1ccc(-c2nnc3sc(-c4ccc(Br)o4)nn23)cc1 | 1.02 | 0.0137 | -0.124 | · | 4.0% | 2.2*
COc1cccc(C(=O)Nc2cccc(-c3nc4ncccc4o3)c2C)c1 | 1.02 | 1.32 | 0.417 | · | 4.0% | 1.14
Cc1cc(C)c2nc(N3CCC(C(=O)N4CCN(c5ncccn5)CC4)CC3)sc2c1 | 0.99 | -0.728 | 0.722 | 10.9 | 3.0% | 1.08
CCCn1c(=NC(=O)c2ccco2)c(C(=O)OCC)cc2c(=O)n3ccccc3nc21 | 1.11 | 0.805 | -1.07 | -96.6 | 2.0% | 3.84*
O=C1Nc2ccc(S(=O)(=O)N3CCOCC3)c3cccc1c23 | 1.11 | 0.29 | -0.292 | -18.4 | 2.0% | 4*
CCN1CCN(c2cc(C)c3cc(NC(=O)c4ccncc4)ccc3n2)CC1 | 1.14 | 0.341 | -0.557 | · | 2.0% | 1.05
Cc1ccc2cc3c(NC(=O)c4ccco4)nn(C)c3nc2c1 | 1.07 | -0.199 | 0.108 | -1.3 | 17.0% | 2.9*
CCCCOC(=O)Nc1cccc(Cl)c1C | · | · | · | 26.9 | · | ·
O=C(CCC(=O)c1ccc(F)cc1)OC1CCOC1=O (configuration not stated) | 1.05 | 0.0883 | 0.323 | 21.9 | 5.0% | 1.15
CCOC(=O)c1c(-c2ccccc2)csc1NC(=O)CSc1nnnn1C | 1 | 3.23* | -0.623 | 48.0 | 9.0% | 1.01
COC(=O)c1ccc2c(c1)N(Cc1nc(-c3ccc(Cl)cc3)oc1C)C(=O)C1CCCN21 (configuration not stated) | 1.02 | -0.208 | 0.511 | · | 11.0% | 3.74*
O=C(O)CCn1c(-c2ccccc2)cc2c1CCCC2=O | 1.06 | 0.451 | 0.721* | · | 3.0% | 1.05
CCc1cc(N2CCOCC2)cc2c1[nH]c1ccccc12 | 1.01 | -0.855 | 0.178 | · | 6.0% | 3.95*
O=C1Nc2ccc(S(=O)(=O)N3CCCCCC3)c3cccc1c23 | 1.09 | -0.21 | 0.463 | · | 8.0% | 2.12*
COc1ccc(-c2nc(NC(=O)CSc3nnc(C)s3)ns2)cc1 | 1.06 | -0.179 | 0.192 | ? | 13.0% | 2.78*
